Test systems include SR leukemia; RPMI-8226 leukemia; OVCAR-8 ovarian; OVCAR-5 ovarian; OVCAR-4 ovarian; SK-OV-3 ovarian; IGROV1 ovarian; HS 578T breast; NCI/ADR-RES ovarian; T-47D breast; BT-549 breast; MDA-MB-435 melanoma; SW-620 colon; MCF7 breast; HCT-116 colon; HCC-2998 colon; KM12 colon.
Experiment in all cases: NCI-60 one-dose screen, 48 h (100 = growth as untreated, 0 = no growth, -100 = all killed)
Common to all, as to details: 10 µM unless noted

About 83,000 compounds went through this panel and 20% of them were active in at least one assay; those are over-represented in the sample as a whole.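 A percent growth of 40 corresponds to 60% growth inhibition; 0 means no net growth; -100 means all cells died. Active threshold: below 10.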 A number with no mark means an inactive call. Active and inactive are the calls of the source.

As to `CN1CCC(n2cc(Nc3ncc4c(=O)n(-c5c(Cl)cccc5Cl)cc(Br)c4n3)cn2)CC1`, the growth was -21.4% (active) in the test with SR leukemia; 20.7% in the test on RPMI-8226 leukemia; 6.91% (active) with OVCAR-8 ovarian; 43.5% in the test on OVCAR-5 ovarian; 33.8% in the test on OVCAR-4 ovarian; 32.7% with SK-OV-3 ovarian. Besides, the growth in the test with IGROV1 ovarian was 15%; with HS 578T breast, 45.1%; in the test with NCI/ADR-RES ovarian it was 34%; with T-47D breast, 37%; in the test on BT-549 breast, 57.5%; with MDA-MB-435 melanoma, 5.4% (active). Also, the growth with SW-620 colon was 20.5%; in the test with MCF7 breast it was 18.7%; in the test on HCT-116 colon it was 5.66% (active); in the test with HCC-2998 colon, 31%; in the test on KM12 colon, 14.8%.
Take `O=C(CSc1nc2ccccc2c(=O)n1-c1ccccc1)Nc1cccc(C(=O)/C=C/c2ccccc2)c1`: the growth with SR leukemia is 77.5%; in the test on RPMI-8226 leukemia it was 6.02% (active); with OVCAR-8 ovarian, 84%; with OVCAR-5 ovarian it was 96.6%; in the test with OVCAR-4 ovarian, 94%; in the test on SK-OV-3 ovarian, 103%. Further, the growth in the test with IGROV1 ovarian was 95.4%; in the test with HS 578T breast it was 92.5%; in the test on NCI/ADR-RES ovarian, 96.8%; with T-47D breast it was 76.8%; in the test on BT-549 breast, 112%; in the test with MDA-MB-435 melanoma, 93.2%. Moreover, the growth in the test with SW-620 colon was 90%; in the test on MCF7 breast, 19%; in the test on HCT-116 colon, -13.7% (active); in the test on HCC-2998 colon, 113%; with KM12 colon, 87.5%.
On to `COc1ccc(/C=C/C(=O)c2cccc(NC(=O)CSc3nc4ccccc4c(=O)n3-c3ccccc3)c2)cc1OC`, for which the growth in the test with SR leukemia is 73%; with RPMI-8226 leukemia it was 67.9%; with OVCAR-8 ovarian it was 102%; in the test on OVCAR-5 ovarian, 111%; in the test with OVCAR-4 ovarian it was 98.8%; in the test on SK-OV-3 ovarian it was 120%. Moreover, the growth was 105% in the test on IGROV1 ovarian; 100% with HS 578T breast; 105% in the test with NCI/ADR-RES ovarian; 88.2% with T-47D breast; 115% with BT-549 breast; 101% in the test with MDA-MB-435 melanoma. The growth in the test with SW-620 colon is 94.1%; with MCF7 breast it was 69.2%; in the test on HCT-116 colon, 86.2%; with HCC-2998 colon, 111%; in the test on KM12 colon it was 95.9%.
Take `COc1ccc(-n2c(SCc3nnc(NC(=O)c4ccc(Br)cc4)s3)nc3cc(OC)c(OC)cc3c2=O)cc1`: the growth in the test on SR leukemia is 101%; in the test with RPMI-8226 leukemia, 104%; in the test on OVCAR-8 ovarian, 94.9%; in the test on OVCAR-5 ovarian, 95.5%; with OVCAR-4 ovarian it was 93.8%; in the test on SK-OV-3 ovarian it was 108%. The growth was 102% in the test on IGROV1 ovarian; 99% with HS 578T breast; 78.8% in the test with NCI/ADR-RES ovarian; 112% in the test with T-47D breast; 137% with BT-549 breast; 87.5% with MDA-MB-435 melanoma. Besides, the growth was 95.7% in the test on SW-620 colon; 85.6% with MCF7 breast; 96.2% with HCT-116 colon; 88.2% in the test with HCC-2998 colon; 90.6% with KM12 colon.
For the compound `c1n[nH]cc1-c1nc2ccc3[nH]ncc3c2c2c1CCCC2`, the growth in the test on SR leukemia was -9.78% (active); with RPMI-8226 leukemia, 41.5%; in the test on OVCAR-8 ovarian, 23.5%; with OVCAR-5 ovarian it was 43.9%; in the test with OVCAR-4 ovarian, 54.1%; in the test with SK-OV-3 ovarian, -19.6% (active). In addition, the growth with IGROV1 ovarian is 20.8%; with HS 578T breast, -4.89% (active); in the test on NCI/ADR-RES ovarian, 51.1%; in the test on T-47D breast, 15.7%; in the test with BT-549 breast it was -18.9% (active); in the test on MDA-MB-435 melanoma it was 1.93% (active). In addition, the growth was 6.24% (active) in the test with SW-620 colon; 3.93% (active) in the test on MCF7 breast; -3.08% (active) with HCT-116 colon; 33.5% in the test with HCC-2998 colon; 5.28% (active) with KM12 colon.
For the compound `O=C(CSc1nc2ccccc2c(=O)n1-c1ccccc1)Nc1cccc(C(=O)/C=C/c2ccccc2Cl)c1`, the growth was 89.2% with SR leukemia; 68.5% in the test on RPMI-8226 leukemia; 99.5% in the test on OVCAR-8 ovarian; 108% in the test on OVCAR-5 ovarian; 102% in the test on OVCAR-4 ovarian; 115% with SK-OV-3 ovarian. Besides, the growth in the test with IGROV1 ovarian is 107%; in the test on HS 578T breast, 106%; with NCI/ADR-RES ovarian, 104%; with T-47D breast it was 91.2%; with BT-549 breast, 118%; with MDA-MB-435 melanoma, 97.9%. Moreover, the growth in the test on SW-620 colon was 91.7%; with MCF7 breast, 54.1%; in the test with HCT-116 colon, 20.2%; in the test with HCC-2998 colon, 108%; in the test on KM12 colon, 100%.
As to `COc1ccc(CCOc2cc3c(cc2OC)CCN(C(=O)NCc2cocn2)C3c2ccc(C)cc2C)cc1` (stereo not drawn), the growth in the test on SR leukemia is 5.38% (active); in the test on RPMI-8226 leukemia, 7.04% (active); in the test with OVCAR-8 ovarian it was 17.9%; in the test with OVCAR-5 ovarian, 28.6%; in the test with OVCAR-4 ovarian, 51.5%; in the test on SK-OV-3 ovarian it was 38%. Moreover, the growth in the test on IGROV1 ovarian is 12.9%; in the test with HS 578T breast, -4.03% (active); in the test with NCI/ADR-RES ovarian it was 4.95% (active); in the test on T-47D breast, 49%; in the test on BT-549 breast, -17% (active); in the test with MDA-MB-435 melanoma it was 8.73% (active). Moreover, the growth was 23% in the test on SW-620 colon; 13.5% in the test on MCF7 breast; 6.95% (active) with HCT-116 colon; 11.5% in the test with HCC-2998 colon; 11.4% with KM12 colon.
In the case of `COc1cc(OC)c(S(N)(=O)=O)cc1C(=O)/C=C/c1ccc(Cl)cc1`, the growth is -19.5% (active) with SR leukemia; -5.04% (active) in the test on RPMI-8226 leukemia; 3% (active) with OVCAR-8 ovarian; 17.2% in the test on OVCAR-5 ovarian; 49.9% with OVCAR-4 ovarian; 33.6% with SK-OV-3 ovarian. Also, the growth with IGROV1 ovarian is 6.66% (active); in the test with HS 578T breast, 13.2%; in the test with NCI/ADR-RES ovarian, 20%; with T-47D breast, 26.1%; in the test with BT-549 breast, 1.01% (active); in the test with MDA-MB-435 melanoma it was 16.7%. For the same compound, the growth in the test with SW-620 colon is -39.9% (active); in the test with MCF7 breast, 5.69% (active); in the test with HCT-116 colon, 7.77% (active); in the test with HCC-2998 colon, 1.39% (active); in the test on KM12 colon, 1.9% (active).
Take `NS(=O)(=O)c1ccc(Nc2nc(SCC(=O)c3ccc(Cl)cc3)nc3c2CCCC3)cc1`: the growth is 26.9% in the test on SR leukemia; 42.8% in the test with RPMI-8226 leukemia; 52.3% with OVCAR-8 ovarian; 88.3% in the test with OVCAR-5 ovarian; 47.7% with OVCAR-4 ovarian; 101% in the test with SK-OV-3 ovarian. In addition, the growth in the test on IGROV1 ovarian is 84.8%; in the test on HS 578T breast, 44.6%; with NCI/ADR-RES ovarian it was 74.6%; in the test with T-47D breast, 13.5%; with BT-549 breast it was 67.3%; in the test on MDA-MB-435 melanoma, 54.4%. For the same compound, the growth in the test with SW-620 colon was 40.5%; in the test with MCF7 breast, 25.4%; with HCT-116 colon, 36.8%; in the test on HCC-2998 colon, 21.6%; with KM12 colon, 19.6%.

Values taken from PubChem BioAssay (NCI).
